“And” between values parts separate entries of the source, which are not always exact repeats. Equal entries are not always repeated. Compounds without any hit were thinned out: in the full panel of roughly 83,000, 20% have a hit.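 Cell lines were cultured in 96-well plates, exposed to a single compound concentration, and assessed for percent growth 48 hours later.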 The source made the active and inactive calls. How the source made its calls: active means growth percent below 10; inactive means the rest.

The subject of this assay is MDA-MB-468 breast. Put plainly: NCI-60 one-dose screen, 48 h (100 = growth as untreated, 0 = no growth, -100 = all killed). The note with it: 10 µM unless noted.
As to `O=C(NCCNC(=O)Oc1cccc2ccccc12)Oc1cccc2ccccc12`, the growth was 103% (inactive).

Turning to `CCCCn1cnc(-c2cc(-c3ccccc3)cc(C(F)(F)F)c2)n1`, the growth is 99% (inactive).

Regarding `Nc1nc(N)nc(NCc2ccccc2)n1`, the growth was 114% (inactive).

As to `c1ccc(-c2ccc3ccccc3c2)cc1`, the growth was 91.8% (inactive).

On to `O=C(CCN1CCCC1)Nc1ccc2c(Nc3ccc(Br)cc3)c3ccccc3nc2c1`, for which the growth is 39.5% (inactive).

Take `CN(C)c1nc2c([nH]1)c(=O)n(C)c(=O)n2C`: the growth was 101% (inactive).

For `COC(=O)Nc1nc2ccc(C(=O)c3ccccc3N(C)C3COC3)cc2[nH]1`, the growth was 23.8% (inactive).

For `Cc1ccc(C2CC(c3ccc(Nc4ccnc5cc(Cl)ccc45)cc3)=NN2C=O)cc1` (stereo not given), the growth is 33% (inactive).

For the compound `O=C1OCC2=C1C(c1cccc(F)c1)c1cc3c(cc1N2CCO)CCC3` (stereo not given), the growth was -5.09% (active).

In the case of `CCOC(=O)c1cccc(NC2=C(Cl)C(=O)C(C)=C(C)C2=O)c1`, the growth was -20.6% (active).

`O=CN1CCCCC1`: the growth is 95.6% (inactive).

As to `OC(CNC1CCCCC1)Cn1c2ccc(I)cc2c2cc(I)ccc21` (stereo not given), the growth was 67.4% (inactive).

In the case of `CN1CCN(c2cc(Nc3cc(C4CC4)[nH]n3)nc(Nc3ccc(CC(=O)NCc4cccc(F)c4)cc3)n2)CC1`, the growth is 98.8% (inactive).

In the case of `Cc1ccccc1N1C(=O)c2cc(S(N)(=O)=O)c(Cl)cc2NC1C` (stereo not given), the growth was 119% (inactive).

As for `O=C1/C(=C/c2ccccc2Br)COc2ccc(O)c(O)c21`, the growth is 19.2% (inactive).

`COc1ccc(/C=C2\CCCC3=C2N=C2SC=NN2C3c2ccc(OC)c(OC)c2)cc1OC` (stereo not given): the growth was 14.5% (inactive).

As for `O=c1[nH]c(-c2ccc(Cl)cc2)nc2sc3c(c12)CCCC3`, the growth was 82.2% (inactive).

Take `CCCCCCCC/C=C/CCCCCCCC1=NC(C)(C)CN1CCO`: the growth is -64.5% (active).

In the case of `COc1ccc(-c2cc(Cc3cccs3)c(=O)n(Cn3cncn3)n2)cc1`, the growth is 102% (inactive).

Turning to `O=C(C1CCC1)N1N=C(c2ccc(-n3ccc(C(F)(F)F)n3)cc2)CC1c1ccc[nH]1` (stereo not given), the growth was 106% (inactive).

As for `O=c1c2cccc3c(Nc4ccccn4)ccc(c32)c2nc3ccccc3n12`, the growth was -22.4% (active).

As for `NC(=S)N1N=C(c2ccccc2)CC1c1cn(-c2ccccc2)nc1-c1ccc(OCc2ccccc2)cc1` (stereo not given), the growth was 102% (inactive).

Regarding `Cc1cnc(NC(=O)Nc2cc(Br)c(C)cc2OC[C@@H]2CNCCO2)cn1`, the growth is -26.7% (active).

Consider `O=C(NNc1nc2cc(F)cc(F)c2n2cccc12)c1ncccn1`, for which the growth was 3.64% (active).

Turning to `CN1CCN(C2CCN(C(=O)Nc3cc(Oc4ccc(NC(=O)C5(C(=O)Nc6ccc(F)cc6)CC5)c(F)c4)ccn3)CC2)CC1`, the growth was -70.7% (active) and 96.6% (inactive).

Turning to `CS(=O)(=O)Nc1cc(-c2ccc3ncc(C#N)c(NCc4ccccc4)c3c2)cnc1Cl`, the growth was -53.9% (active).

For `O=c1oc2cc(OS(=O)(=O)c3ccccc3)c(Cl)cc2c2c1CCCCCC2`, the growth was 62.2% (inactive).

As to `O=C(/C=C/c1ccc(Cl)s1)c1ccc(Cl)s1`, the growth was 88.1% (inactive) and 79.5% (inactive).

Take `CC1=NC(=S)NC(c2ccccc2)/C1=C1/CC(c2ccccc2O)NN1` (stereo not given): the growth is 107% (inactive).

For `CCCCCCCCCCCCCCCCNC(=O)Nc1ccc2ccccc2c1`, the growth was 94.3% (inactive).

Consider `O=C1OCC2=C1C(c1ccc(Cl)c(Cl)c1)c1cc3c(cc1N2CCO)OCCO3` (stereo not given), for which the growth is 23.5% (inactive).

With `CSc1nnc(-c2cc3c([nH]c4ccccc43)c(-c3cccc(O)c3)n2)n1-c1ccc(C)cc1`, the growth is 20.4% (inactive).

`COc1ccc(-n2cc(-c3ccccc3)c3c(SCC(=O)N/N=C/c4ccc([N+](=O)[O-])cc4)ncnc32)cc1`: the growth is 98% (inactive).

Turning to `Cc1cc(S(=O)(=O)N(C)C)cc(NCC(=O)NC(=O)NCC(C)C)c1C`, the growth was 104% (inactive).

Turning to `COc1cc(-c2cccc([N+](=O)[O-])c2)c(-c2nc(-c3ccccc3)c(-c3ccccc3)n2C2CC2)cc1OC`, the growth is 49.4% (inactive).

Turning to `Cc1cc(N=O)cc(C(C)(C)C)c1O`, the growth was 91% (inactive).

As for `O=C1/C(=C/c2ccc(F)cc2)Cc2ccccc21`, the growth is 96% (inactive).

As to `CC(=C(c1ccc(OCCCN(C)C)cc1)c1ccc(OCCCN(C)C)cc1)c1ccc(Cl)cc1`, the growth was 80% (inactive).

Consider `O=c1nc(Nc2nc3ccccc3s2)[nH]c(=O)c2ccccc12`, for which the growth is 99.4% (inactive).

For the compound `c1ccc(CCNc2ncnc3[nH]ncc23)cc1`, the growth is 70.9% (inactive).

Source of the values: PubChem BioAssay (NCI).
